Sm TGR block – blocks Schistosoma mansoni thioredoxin glutathione reductase. Q962Y6. purified TGR, DTNB reduction, TNB absorbance 405 nm. Potency, µM (titrated, usually from 114 µM), for the others: at the highest dose activity change, negative = inhibition, actives largely listed as inhibitors. actives 3% (n = 360,000); further: on the % scale 0 is the no-effect control and ±100 the full control effect; nearly all actives have a fitted effect of over 60% in size
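First, TGR (20 nM dispensed) and NADPH were mixed with compound. Second, a 15 min room-temperature incubation followed. Third, further NADPH and then DTNB were added to start the reaction. Finally, TNB absorbance was monitored kinetically.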
Pf growth 96h – P. falciparum growth inhibition at 96 hours; P. falciparum luciferase reporter growth, 96 h; actives 6.9% (n = 320,000); Potency, µM (titrated, usually from 28.7 µM), for the others: at the highest dose activity change, negative = inhibition, usual class: inhibitors; further: on the % scale 0 is the no-effect control and ±100 the full control effect
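Two parasite generations (96 h, 37 C, 5% CO2) of compound exposure in infected erythrocytes (0.05% parasitemia, 2% hematocrit). Luciferase-reporter P. falciparum; decreased luminescence indicates inhibited growth, aimed at apicoplast-acting delayed death.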
AMA1-RON2 inh – disrupts binding of P. falciparum AMA1 to RON2; AlphaScreen AMA1-biotinylated RON2 peptide binding; Potency, µM (doses to about 58.2 µM), without a hit: at the top dose activity change, negative = inhibition, usual class: inhibitors; actives 0.2% (n = 360,000);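 further: 0% = vehicle wells and -100% = peptide control; nearly all actives have a fitted effect of over 45% in size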
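AMA1 (3D7) with his tag at 25 nM final met compounds first, then biotinylated RON2 peptide at 25 nM; detection used donor plus acceptor beads, 10 µg/mL apiece, read by AlphaScreen after 30 min at room temperature.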
Pf growth 48h – P. falciparum growth inhibition at 48 hours (one generation) | actives 5.9% (n = 310,000) | Potency, µM (doses to about 28.7 µM), for inactives: at the top dose activity change, negative = inhibition, hits mostly inhibitors | AID 504832 | P. falciparum luciferase growth in erythrocytes, 48 h; further: on the % scale 0 is the no-effect control and ±100 the full control effect
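Here the parasites carry a stable luciferase gene and grow inside erythrocytes in Albumax-based RPMI medium with compound for one erythrocytic cycle. Activity is scored as loss of luminescent signal.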
NS1 function inh – influenza NS1 inhibition; Potency, µM (highest dose often 46.1 µM), for inactives: at the top dose activity, positive = more growth; actives 0.4% (n = 270,000); AID 2326; calls by dose curve; further: actives are rising curves; nearly all actives have a fitted effect of over 50% in size
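Growth recovery, yeast-based: influenza A NS1 expressed in S. cerevisiae causes slow growth, and suppressors are detected by OD600. The parent strain without NS1 is used as positive control.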
* marks the source's active call; other numbers are inactive results; ? = inconclusive; · = no result given; [ ] = dose if it differs, or a comment. In the library only some 11% were active in any assay of this set; here they are far more common. Unless noted, the call rests on the fitted dose curve; in most records, active means well fitted curve in the direction sought with a large enough effect; inconclusive means small, poorly fitted or top-dose-only effect, or another doubt; inactive means no such curve, though single readings can be large; an effect the other way counts as inactive or inconclusive. Potency means the concentration at half of the fitted maximal effect.

SMILES | Sm TGR block | Pf growth 96h | AMA1-RON2 inh | Pf growth 48h | NS1 function inh
COc1ccc(NC(=O)C2CCCN2S(=O)(=O)c2ccc(C)cc2)cc1 (stereo not given) | 0% | ? | -10% | · | -11%
COc1ccc(-c2cc(C(=O)Nc3ccc(S(N)(=O)=O)cc3)c3ccccc3n2)cc1OC | 1% | ? | 0% | 6% | 10%
CCOc1cccc2cc(C(=O)N3CC(C)OC(C)C3)c(=O)oc12 (stereo not given) | 10% | 6.6µM* | 3% | 5% | -34%
Cc1nn(-c2ccccc2)c(C)c1C(=O)OCC(=O)N(C)c1c(N)n(Cc2ccccc2)c(=O)[nH]c1=O | -4% | 12µM* | 11% | ? | ·
CC(NCC(=O)Nc1ccccc1C(=O)NC1CC1)c1cccc(C(F)(F)F)c1 (stereo not given) | -4% | ? | 8% | ? | ·
Cc1ccccc1CS(=O)(=O)c1cnc2ccccc2n1 | -25% | · | 34% | 15µM* | -7%
Cc1ccc(-n2ncc(C(=O)NCc3ccc4c(c3)OCO4)c2C2CCN(C(=O)OC(C)(C)C)CC2)cc1C | 0% | · | · | · | ·
Cc1ccc(N2CC(C(=O)N3CCCCCC3)CC2=O)cc1 (stereo not given) | 0% | ? | -12% | 8% | 8%
COc1ccc(CNC(=O)CCc2c(C)nn(-c3ccc(N4CCCCC4)nn3)c2C)cc1 | 7% | · | · | · | ·
O=C(COC(=O)c1ccccc1O)NCc1ccc2c(c1)OCO2 | · | · | 2% | · | ·
OC(CN1CCN(c2ccccc2)CC1)c1ccc2c(c1)CCN2 (stereo not given) | -6% | 9.3µM* | -14% | 39% | ?
O=c1[nH]c2ccc(N=Cc3c(O)ccc4cc(Br)ccc34)cc2[nH]1 | 32µM* | 30% | -5% | 21% | 1%
CCCCCCCNC(=O)C1(CC2CC(c3ccccc3)=NO2)CCN(C(=O)OC(C)(C)C)CC1 (stereo not given) | 0% | 6.6µM* | -2% | 2.9µM* | ·
Cn1c(/C(C#N)=C(\O)c2ccc([N+](=O)[O-])cc2)nc2ccccc21 | -3% | 53%[1.15 µM] | 26% | 7% | ·
Cc1ccc(S(=O)(=O)N2CCN(C(=O)n3ccnc3)CC2)cc1 | -15% | 7.4µM* | 9% | ? | ·
COC(=O)C1=C(CS(=O)(=O)c2cc(Cl)ccc2OC)NC(=O)NC1c1ccccc1 (stereo not given) | -10% | · | · | · | ·
CCc1ccc(NC(=O)CSC2=Nc3ccccc3C3=NC(CCC(=O)NCc4ccccc4)C(=O)N23)cc1 (stereo not given) | 13% | · | · | · | ·
CC1CCN(S(=O)(=O)c2ccc3ccccc3c2)CC1 | 23% | · | -22% | 9% | -2%
CCCc1nn2c(=O)cc(COC(=O)c3cccc(NC(=O)c4cccs4)c3)nc2s1 | 5% | · | · | · | ·
O=C(CNc1ccccc1Cl)Nc1cc(S(=O)(=O)N2CCOCC2)ccc1Cl | -9% | ? | -1% | ? | ·
COC(=O)c1ccc(Cl)cc1NC(=O)/C=C/c1ccc(C)o1 | 20µM* | 0% | 11% | -1% | 10%
Cc1cc(C(=O)NC2CCCN(Cc3ccc(Cl)cc3)C2)n(C)n1 (stereo not given) | -2% | 0% | 0% | -4% | 10%
O=C1c2ccccc2C(=O)c2[nH]c(=O)[nH]c21 | -32% | 1.7µM* | -15% | · | 8%
COc1ccc(CC(=O)NNC(=O)COc2ccc3ccccc3c2)cc1 | -6% | 1.7µM* | 32%[2.32 µM] | 20% | -17%
O=C(NCc1ccccc1)C1CCCN(S(=O)(=O)c2ccc(Br)cc2)C1 (stereo not given) | -2% | 0.29µM* | -5% | -30% | 2%
SMILES | Sm TGR block | Pf growth 96h | AMA1-RON2 inh | Pf growth 48h | NS1 function inh
CCOC(=O)C1=C(C)N(CCCCCC(=O)O)C(=O)NC1c1cccc([N+](=O)[O-])c1 (stereo not given) | -21% | 4% | 8% | -3% | 4%
COCCCN1C(=O)C(=O)/C(=C(/O)c2ccc(S(=O)(=O)N3CCOCC3)cc2)C1c1ccc(Cl)cc1 (stereo not given) | ? | ? | -1% | 5% | 10%
COc1ccc(C(CNC(=O)c2ccc(-c3cccc(C(F)(F)F)c3)o2)N2CCOCC2)cc1 (stereo not given) | ? | 1.5µM* | -21% | 6.6µM* | ·
O=C(CSc1oc(-c2ccco2)nc1S(=O)(=O)c1ccc(Cl)cc1)NCC1CCCO1 (stereo not given) | 50µM* | ? | -12% | · | -7%
FC(F)(F)c1cc(Nc2ccccc2)nc(-c2ccccn2)n1 | 0% | ? | 51% | 2.9µM* | -6%
COc1ccc(N(C)S(=O)(=O)c2cccc(C(=O)Nc3ccc(-n4cnnn4)cc3)c2)cc1 | -25% | ? | 28% | 10µM* | -20%
C[C@@H](C(=O)Nc1ccc2ccccc2c1)[C@H]1C[C@]1(C)[C@H](NS(=O)(=O)c1ccc(-c2ccccc2)cc1)c1ccccc1 | -11% | 8.3µM* | -4% | 12µM* | ?
Cn1c(SCC(=O)N/N=C/c2ccc([N+](=O)[O-])s2)nnc1-c1ccc(Cl)cc1 | ? | 5.2µM* | 23% | 10µM* | -44%
COc1cccc(N2CC(C(=O)NNC(=O)c3ccc(Cl)cc3)CC2=O)c1 (stereo not given) | -23% | 5.9µM* | 54% | 0% | 3%
O=C(O)C1CSCN1S(=O)(=O)c1cccc2nsnc12 (stereo not given) | 45µM* | 2% | 4% | 5% | 0%
Cc1ccc(-c2ccc(CCC(=O)O)n2-c2cccc(C(=O)O)c2)cc1 | 13µM* | 4% | -15% | 105% | 6%
COc1ccccc1CNC(=O)C1(C)CCN1Cc1ccc(OC(F)(F)F)cc1 (stereo not given) | · | · | -2% | · | ·
CCN1CCN(Cc2ccc(NC(=O)c3ccc(C)c(NC(=O)c4cc(-c5ccc(Br)cc5)n[nH]4)c3)cc2C(F)(F)F)CC1 | 7% | 1.9µM* | 0% | 1µM* | 11%
Cc1ccc(Cn2nnc3c(=O)n(Cc4cccc(C)c4)cnc32)cc1 | 4% | -13% | -4% | ? | -12%
O=C(/C=C/c1ccco1)N/C(=C\c1ccccc1)C(=O)NCCc1nc2ccccc2[nH]1 | 50µM* | -5% | -7% | -13% | -16%
OC(CNCc1ccc(F)cc1)(c1ccc(F)cc1)c1ccc(F)cc1 | 1% | 13µM* | 1% | ? | 3%
CN1C(=O)/C(=C2\SC(N3CCCCCC3)=NC2=O)c2ccccc21 | 1% | 4.1µM* | -9% | · | -3%
CCOc1ccc(CNC(=O)C2CCN(c3nc4ccccc4nc3C(F)(F)F)CC2)cc1OC | 1% | · | · | · | ·
O=C(NC1(C(F)(F)F)NC(=O)N(CC2CCCCC2)C1=O)c1ccco1 (stereo not given) | 79µM* | ? | -12% | 12% | -4%
CC(=O)N1C(=O)NC2=C(C(=O)CCC2)C1c1cccc([N+](=O)[O-])c1 (stereo not given) | -13% | 7% | 0% | -23% | 1%
O=C(NC1CCCCC1)C1CCC(=O)N(C2CC2)C1 (stereo not given) | 3% | -28% | -13% | -3% | 5%
Cc1ccc(-c2c3c(=O)n(C)c(=O)n(C)c3c3n2-c2ccccc2NC3c2ccc(C)cc2O)cc1 (stereo not given) | -8% | · | · | · | ·
O=C(O)c1sc2cc(C(F)(F)F)cnc2c1-c1ccccc1 | -28% | 34% | 38% | 21% | 8%
